# In the library only some 22% were active in any assay of this set; here they are far more common.
# cytoskel mod: modifiers of F-actin cytoskeleton organization, primary screen, imaging, HUVEC, phalloidin staining, high-content imaging. HUVEC TNFa F-actin phalloidin imaging. inhibition, % at 2 µM. 91,000 tested, 0.18% active;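 active means inhibition above the batch mean plus 3 SD and confirmed as a hit by visual image inspection, cut at about 30% in these data, passing the limit was not always enough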
# CYP2C19 activ: human CYP2C19 activators, primary screen, biochemical, luminescence. Cytochrome P450 2C19 (Homo sapiens), P33261. recombinant CYP2C19, luciferin-H EGE luminescence; hits give high values; 0 = fully inhibited enzyme, 1 = untreated enzyme. activation factor at 5 µM. 96,000 tested, under 10 active;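 active means activation factor of at least 2 at 5 µM in the primary screen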;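 further: 0 = wells with 2.5 mM tranylcypromine and 1 = vehicle-only wells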
# CYP2C9 inh: blockers of cytochrome P450 2C9 activity – biochemical, luminescence, ADME assay, primary screen | P11712 | CYP2C9 Supersomes, luciferin-H conversion | inhibition, % at 5 µM | 96,000 tested, 20% active | AID 777, 2007;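 active means blocking of liver enzyme CYP2C9 beyond about 50% at 5 µM, limit read from the data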
# Target sequence (P11712 whole entry, looked up): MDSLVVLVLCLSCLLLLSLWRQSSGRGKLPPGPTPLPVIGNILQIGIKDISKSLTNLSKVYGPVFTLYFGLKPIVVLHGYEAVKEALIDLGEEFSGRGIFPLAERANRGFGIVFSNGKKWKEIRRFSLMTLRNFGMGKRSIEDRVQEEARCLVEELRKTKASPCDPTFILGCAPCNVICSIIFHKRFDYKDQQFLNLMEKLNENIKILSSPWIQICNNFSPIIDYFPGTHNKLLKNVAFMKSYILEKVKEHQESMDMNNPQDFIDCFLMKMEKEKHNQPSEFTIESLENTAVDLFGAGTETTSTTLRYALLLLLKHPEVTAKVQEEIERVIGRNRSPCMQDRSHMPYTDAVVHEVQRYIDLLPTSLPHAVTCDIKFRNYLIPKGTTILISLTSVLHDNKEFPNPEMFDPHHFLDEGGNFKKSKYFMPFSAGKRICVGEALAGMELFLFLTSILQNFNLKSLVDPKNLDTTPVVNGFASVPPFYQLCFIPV
# E-sel TNF inh: E-selectin induction blockers in HUVEC – imaging, immunofluorescence, high content, primary screen; HUVEC TNFa-induced E-selectin immunofluorescence; inhibition, % at 2 µM; 120,000 tested, 0.71% active; AID 1246, 2008;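 active means inhibition above the batch mean plus 3 SD, and confirmed as a hit on visual image review, cut at about 43% in these data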;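 further: 0% = TNF-stimulated DMSO wells and 100% = unstimulated control wells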
# CYP2C19 inh: blockers of cytochrome P450 2C19 activity – biochemical, luminescence, ADME assay, primary screen | P33261 | CYP2C19 Supersomes, luciferin-H EGE luminescence, 30 min | inhibition, % at 5 µM | 96,000 tested, 21% active | AID 778, 2007;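 active means CYP2C19 inhibition above a set limit at 5 µM in the primary screen, cut at about 50% in these data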;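 further: plate controls were negative control wells for no effect and 2.5 mM tranylcypromine positive control for full effect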
# CYP2C9 activ: human CYP2C9 activators, primary screen, biochemical, luminescence; activation factor at 5 µM; Cytochrome P450 2C9 (Homo sapiens), P11712; recombinant CYP2C9, luciferin-H conversion; hits give high values; factor 1 = untreated enzyme, 0 = blocked; 96,000 tested, 1.4% active;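 active means activation factor of 2 or more for CYP2C9 at a 5 µM dose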;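 further: 0 = sulfaphenazole-blocked wells and 1 = vehicle-only wells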
# * hit, by the source's call; . = no result given.
SMILES,cytoskel mod,CYP2C19 activ,CYP2C9 inh,E-sel TNF inh,CYP2C19 inh,CYP2C9 activ
CCOC(=O)CSc1nnc(-c2ccoc2C)n1-c1ccc(OCC)cc1,-3,0.1,82*,-13,92*,0.2
Cc1ccc(-c2cc(-c3ccc(Cl)cc3)c(C#N)c(N)n2)o1,4,0.2,57*,-37,75*,0.4
CN(CCO)CCOCCOc1cccc2ccccc12,.,.,.,-4,.,.
Cc1cc(-c2cc(-c3ccc(Cl)cc3)nc(N)c2C#N)co1,36,0.2,69*,-24,83*,0.3
O=C(NCC1CCCCC1)c1ccco1,-6,0.3,30,9,66*,0.7
Cn1c(=O)c2c(-c3ccccc3)n(N3CCOCC3)cc2n(C)c1=O,4,1,55*,15,-3,0.4
CCN(CC)C(=O)CN1C(=O)C2(OCC(C)(c3ccccc3)CO2)c2ccccc21 (stereo not given),-13,0.1,77*,8,86*,0.2
COc1cccc(-c2nnc3n2N=C(c2cc(OC)ccc2OC)CS3)c1,1,0.3,57*,-19,72*,0.4
CC(=O)Nc1nc(COc2ccc3ccccc3c2)cs1,4,0.6,-13,-3,37,1.1
COc1ccccc1Cn1c(-c2ccco2)nc2nc3ccccc3nc21,15,.,.,-11,.,.
CC(C)C(=O)Nc1cccc(C(=O)OCC(=O)c2ccc(Cl)cc2Cl)c1,-12,0.9,-163,-11,8,2.6*
Cc1ccccc1Cn1c(=O)n(CCC(=O)NCc2ccc3c(c2)OCO3)c(=O)c2ccccc21,3,0.7,34,-27,32,0.7
Cc1ccc(C)c(Cn2cnc3c(nnn3-c3ccc(F)cc3)c2=O)c1,33,0.7,38,-18,29,0.6
c1ccc(-n2nnnc2Sc2n[nH]c(-c3ccncc3)n2)cc1,-15,0.6,80*,29,43,0.2
COc1cc(OC)c(C2C3=C(CCCC3=O)Nc3nc4ccccc4n32)cc1OC (stereo not given),.,0.9,18,-30,12,0.8
Cc1sc(NC(=O)c2ccco2)c(C(c2ccc(F)cc2)N2CCN(C)CC2)c1C (stereo not given),.,.,.,2,.,.
COc1ccc(Nc2nc(C)cc(C)c2C#N)cc1OC,-2,0.8,28,59*,16,0.7
COc1cc(S(=O)(=O)n2c(C)nc3ccccc32)ccc1F,1,0.1,43,-39,94*,0.6
Cc1c(C(=O)N2CCN(c3ccc(F)cc3)CC2)sc2nc(-c3ccccc3)cn12,-15,1,-12,.,0,1.1
CCn1cc(Br)c(C(=O)NC(C)c2ccccc2)n1 (stereo not given),.,0.7,-55,-9,33,1.5
O=C(NCCC1=CCCCC1)C1CCCN(S(=O)(=O)c2cccc3cccnc23)C1 (stereo not given),-3,0.3,-286,-11,73*,3.9*
O=C1CCCC2=C1C(c1cccs1)Nc1ccc3ncccc3c12 (stereo not given),14,0.1,94*,-74,95*,0.1
CCN(CC(=O)Nc1ccc2c(c1)OCCO2)c1nc(-c2cccnc2)nc2ccccc12,2,0.3,56*,48,66*,0.4
Cc1sc2c(c1C)c(=O)nc1scc(CC(=O)O)n12,3,1.1,-4,-47,-13,1
COc1cccc(OCc2nc3ncc(Br)cc3[nH]2)c1,19,0.5,35,1,54*,0.6
SMILES,cytoskel mod,CYP2C19 activ,CYP2C9 inh,E-sel TNF inh,CYP2C19 inh,CYP2C9 activ
O=C(C1CC1)N1CCc2cc(Br)cc(S(=O)(=O)N3CCN(c4ccccn4)CC3)c21,.,0.3,95*,-45,72*,0.1
COC(=O)C(NC(=O)c1ccccc1)(Nc1cc(C)cc(C)n1)C(F)(F)F (stereo not given),8,.,.,-24,.,.
Clc1ccc(-c2nc(NCCN3CCOCC3)c3ccccc3n2)cc1,13,0.8,50*,5,20,0.5
O=C(CSc1nnc(-c2ccccc2)n1Cc1ccco1)Nc1ccc2c(c1)OCCO2,-2,0.4,55*,16,56*,0.5
c1ccc(-c2noc(COc3ccc4c(c3)OCO4)n2)cc1,2,1.1,-17,.,-11,1.2
CCNc1ccc(C(=O)OCC)cc1NC(=O)c1cccc(N(C)C)c1,-17,0.7,50*,.,28,0.5
COc1ccc(CCNS(=O)(=O)c2ccc(N3CCCC3=O)cc2)cc1,10,.,.,-33,.,.
CC(C)COc1ccc(/C(O)=C2/C(=O)C(=O)N(CCN(C)C)C2c2ccncc2)cc1 (stereo not given),41,1.1,2,16,-10,1
COc1ccccc1-c1nc2n(n1)C(c1ccc(Cl)cc1)C(C(N)=O)=C(C)N2 (stereo not given),-5,.,.,-10,.,.
O=C(NCCCCNC(=O)c1ccco1)c1ccco1,3,1,7,2,-2,0.9
CCC(=O)NC(c1ccc([N+](=O)[O-])cc1)c1c(O)ccc2ccccc12 (stereo not given),-31,0.1,54*,100*,94*,0.5
Cc1cc(C)cc(Cn2ncc(Cl)c(Cl)c2=O)c1,.,.,.,21,.,.
COc1ccc(Cn2nnnc2CN(Cc2cc3ccc(C)cc3[nH]c2=O)C2CCCC2)cc1,26,0.6,18,.,39,0.8
Cc1ccc(NC(=O)c2cc(C)nn2-c2ccccc2)cc1,-4,0.4,29,.,60*,0.7
CSc1nc2sc3c(c2c2nnnn12)CCCC3,-31,0.9,22,.,10,0.8
O=C(c1cnn2cccnc12)N1CCN(c2ccccc2)CC1,-4,0.1,-26,-6,87*,1.3
CC(=O)Nc1ccc(S(=O)(=O)NC2(C(F)(F)F)C(=O)Nc3c2c(=O)[nH]c(=O)n3C)cc1 (stereo not given),34*,1.1,0,-33,-11,1
CCCc1nc2ccccc2c(C(=O)OCC(=O)Nc2cccc(S(=O)(=O)N3CCOCC3)c2)c1CC,-10,0.5,44,.,46,0.6
CC(C)Cc1nc2oc3c(N4CCN(CCO)CC4)ncnc3c2c2c1CCCC2,.,0.4,67*,-12,60*,0.3
COc1ccc(S(=O)(=O)N/N=C\c2ccc3c(c2)OCO3)cc1,12,0.3,79*,-11,71*,0.2
CC(C)CC(=O)NC(=S)Nc1ccccc1C(F)(F)F,.,.,.,-1,.,.
O=C(NC1CCCCCC1)C1c2ccccc2C(=O)N1Cc1cccnc1 (stereo not given),-17,0.5,2,15,52*,1

# Compound activity from PubChem BioAssay.
